The source of these data is ChEMBL document CHEMBL1201862, “PubChem BioAssay data set” (2004).

Out of some 51,000 sequences screened, about 3,800 (7.5%) were called active. Rule as the data show it: active = GI50 up to about 1.1 µM and inactive = higher. What follows is part of a selection rich in actives, with near analogues and random picks from the rest. Measured potencies and affinities stand elsewhere.

In the experiment the test system is A498.
“[Bis(aminomethyl)pentamethylenesilane]dichloropaltinum(II), CHEMBL2146202”: the GI50 (commonly the concentration giving 50% growth inhibition) came to 0.279 µM.

Turning to “mu-(1,7-nanodiamine-N,N')bis-(cis-aminedichloroplatimum (II)), CHEMBL2146215”, the GI50 worked out at 66.5 µM. For “[Bis(aminomethyl)dimethylsilane]tetrachloroplatinum(IV), CHEMBL2146190”, the GI50 came to 15.5 µM. On to “[Bis(aminomethyl)pentamethylenesilane]tetrachloropaltinum(IV), CHEMBL2146204”, for which the GI50 was determined as 0.132 µM. For the substance “[Bis(aminomethyl)tetramethylenesilane]dichloropaltinum(II), CHEMBL2146205”, the GI50 was found to be 32.8 µM. For “[Bis(aminomethyl)tetramethylenesilane]tetrachloropaltinum(IV), CHEMBL2146189”, it took 1.64 µM to inhibit growth by half (GI50). For CISPLATIN, CHEMBL11359, it took 8.24 µM to inhibit growth by half (GI50).
